Bioassay records (PubChem BioAssay)
hNpr1 antagonist – antagonists of human natriuretic peptide receptor Npr1. P16066. HEK293 hNpr1 GloSensor cGMP, ANP-stimulated luminescence. Potency, µM (doses to about 46.3 µM), for inactives: top-dose activity change, negative = inhibition, hits mostly inhibitors. actives 1.6% (n = 76,000). AID 1347048; calls by dose curve; also: % is scaled to controls: 0 for no effect and ±100 for the full control effect; nearly all actives have a fitted effect of over 60% in size
Target sequence (P16066 whole entry, looked up): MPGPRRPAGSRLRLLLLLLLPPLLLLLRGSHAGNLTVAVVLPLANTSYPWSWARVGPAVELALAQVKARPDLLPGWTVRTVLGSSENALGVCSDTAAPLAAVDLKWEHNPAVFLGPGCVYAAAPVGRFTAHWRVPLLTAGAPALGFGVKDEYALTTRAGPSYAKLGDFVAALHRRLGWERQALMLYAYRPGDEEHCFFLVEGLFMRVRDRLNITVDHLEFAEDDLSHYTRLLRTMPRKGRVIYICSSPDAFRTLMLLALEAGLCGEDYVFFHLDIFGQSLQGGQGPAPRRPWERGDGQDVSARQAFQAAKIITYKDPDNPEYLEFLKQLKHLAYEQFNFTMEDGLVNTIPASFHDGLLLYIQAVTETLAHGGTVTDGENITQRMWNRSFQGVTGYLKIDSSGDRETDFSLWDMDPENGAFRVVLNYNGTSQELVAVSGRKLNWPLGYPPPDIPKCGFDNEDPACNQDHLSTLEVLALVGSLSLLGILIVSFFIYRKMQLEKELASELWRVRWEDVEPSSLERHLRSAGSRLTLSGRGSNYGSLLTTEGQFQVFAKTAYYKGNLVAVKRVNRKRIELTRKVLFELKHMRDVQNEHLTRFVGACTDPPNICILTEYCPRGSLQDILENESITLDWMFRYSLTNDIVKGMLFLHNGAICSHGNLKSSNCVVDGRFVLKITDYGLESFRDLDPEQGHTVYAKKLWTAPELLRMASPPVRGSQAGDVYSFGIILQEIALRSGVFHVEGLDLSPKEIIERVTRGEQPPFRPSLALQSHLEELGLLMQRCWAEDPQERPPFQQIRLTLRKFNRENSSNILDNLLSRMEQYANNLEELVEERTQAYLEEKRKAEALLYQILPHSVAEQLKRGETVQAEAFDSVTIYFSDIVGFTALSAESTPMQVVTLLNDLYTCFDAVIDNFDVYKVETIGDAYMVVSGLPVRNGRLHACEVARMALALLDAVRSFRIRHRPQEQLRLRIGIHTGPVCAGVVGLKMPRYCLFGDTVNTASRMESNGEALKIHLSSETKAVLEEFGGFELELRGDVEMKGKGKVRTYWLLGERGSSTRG
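HEK293 cells stably expressing human Npr1 and cGMP GloSensor pGS-40F, loaded 2 h with 2% GloSensor reagent, given compound 30 min at room temperature. Luminescence read before and 20 min after 0.1 nM hNppA.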
3T3 cytotox – cytotoxic compounds in NIH 3T3 cells; NIH 3T3 viability, CellTiter-Glo ATP luminescence, 48-72 h; Potency, µM (series often up to 96.7 µM), inactives show at the highest dose activity change, negative = cytotoxicity, hits mostly inhibitors; actives 4.3% (n = 94,000); also: % is scaled to controls: 0 for no effect and ±100 for the full control effect; nearly all actives have a fitted effect of over 55% in size
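Cytotoxicity was measured by CellTiter-Glo ATP luminescence after 48 or 72 h compound exposure at 37 °C. Mouse NIH 3T3 fibroblasts were seeded at 400 cells/well and dosed by 23 nL pin transfer.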
HEK293 tox – kills HEK 293 cells; HEK 293 viability, ATP luminescence (CellTiter-Glo), 48-72 h; Potency, µM (highest dose often 115 µM), without a hit: at the top dose activity change, negative = cytotoxicity, actives largely listed as inhibitors; actives 6.6% (n = 94,000); also: % is scaled to controls: 0 for no effect and ±100 for the full control effect; nearly all actives have a fitted effect of over 60% in size
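Read-out: CellTiter-Glo ATP luminescence. Cells: HEK 293, 250 cells/well. Exposure: 48 or 72 hr, 37 degree Celsius.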
FLuc inh-1 – blocks purified firefly luciferase enzyme activity. Potency, µM (doses to about 115 µM), usual class: inhibitors. purified P. pyralis luciferase, luminescence, biochemical. P08659. actives 2.5% (n = 76,000); also: % is scaled to controls: 0 for no effect and ±100 for the full control effect; nearly all actives have a fitted effect of over 65% in size
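Inhibitors were tested against purified firefly luciferase in a biochemical, low-substrate format (both substrates at 10uM) and luminescence measured with a CCD imager.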
FLuc SDR no ATP – stabilizes firefly luciferase without ATP; shares compounds with FLuc inh-1; Purified FLuc-C-HiBiT, Nano-Glo HiBiT luminescence, no ATP; AID 1963318; actives 7.8% (n = 1,300); Potency, µM (titrated, usually from 32.7 µM), for inactives: at the highest dose activation (signal gain), hits mostly activators; also: nearly all actives have a fitted effect of over 55% in size
FLuc SDR ATP – binders stabilizing firefly luciferase, plus ATP; actives 8.7% (n = 1,300); shares compounds with FLuc inh-1; purified FLuc-C-HiBiT + ATP, HiBiT complementation luminescence; Potency, µM (top dose mostly 32.7 µM), for inactives: top-dose activation (gain of signal), hits mostly activators; AID 1963319;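 also: signal reports ligand binding via conformational change of the enzyme rather than luciferase catalysis; % of control where 0% means no effect; nearly all actives have a fitted effect of over 55% in size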
FLuc inh-2 – inhibitors of firefly luciferase enzymatic activity; shares compounds with FLuc inh-1; purified FLuc-C-HiBiT enzyme, luciferin luminescence; Potency, µM (doses to about 32.7 µM), without a hit: at the highest dose activity change, negative = inhibition, hits mostly inhibitors; AID 1963320; actives 42% (n = 1,300); also: % is scaled to controls: 0 for no effect and ±100 for the full control effect; nearly all actives have a fitted effect of over 70% in size
Npr1 antag conf – confirmation of human Npr1 natriuretic peptide receptor antagonists; AID 1347044; actives 76% (n = 1,400); shares compounds with hNpr1 antagonist; HEK293 hNpr1 cGMP GloSensor luminescence, ANP-stimulated; Potency, µM (titrated, usually from 57.6 µM), for the others: at the top dose activity change, negative = inhibition, usual class: inhibitors; calls by dose curve; also: nearly all actives have a fitted effect of over 70% in size
NPR2 antag – antagonizes human Npr2, subtype selectivity check | actives 67% (n = 1,400) | HEK293 hNpr2 GloSensor cGMP luminescence, CNP-stimulated | AID 1347046 | shares compounds with hNpr1 antagonist | Potency, µM (titrated, usually from 57.6 µM), inactives show at the top dose activity change, negative = inhibition, actives largely listed as inhibitors; calls by dose curve; also: nearly all actives have a fitted effect of over 70% in size
FLuc inh counter – counter-screen for Npr1 antagonists: firefly luciferase inhibitors; shares compounds with hNpr1 antagonist; purified FLuc enzyme, luminescence, Km substrate; Potency, µM (series often up to 57.6 µM), for the others: top-dose activity change, negative = inhibition, most hits filed as inhibitors; actives 0.7% (n = 1,400); AID 1347047; also: 0% is about no effect
GloSensor ctrl – control cell line activity, Npr1 antagonist counter-screen | shares compounds with hNpr1 antagonist | HEK293 GloSensor cGMP, SNP-stimulated, luminescence | Potency, µM (doses to about 57.6 µM), for inactives: at the highest dose activity change, negative = inhibition, usual class: inhibitors | actives 69% (n = 1,400) | AID 1347051; calls by dose curve; also: % is scaled to controls: 0 for no effect and ±100 for the full control effect; nearly all actives have a fitted effect of over 70% in size
The depositor's hits bear a star; i = inactive; ? = inconclusive; . = no result given; [ ] = dose if it differs, or a comment. In the library only some 11% were active in any assay of this set; here they are far more common. Unless noted, calls follow the shape of the dose curve; as a rule, active = well fitted curve in the direction sought with a large enough effect; inconclusive = small, poorly fitted or top-dose-only effect, or another doubt; inactive = no such curve, though single readings can be large; an effect the other way counts as inactive or inconclusive. Potency is read from the fitted curve at half-maximal effect.

SMILES	hNpr1 antagonist	3T3 cytotox	HEK293 tox	FLuc inh-1	FLuc SDR no ATP	FLuc SDR ATP	FLuc inh-2	others
COc1ccc2c(c1)C(COCc1ccc(C(=O)O)cc1)CC(C)(C)O2 (stereo not drawn)	.	?	i	.	.	.	.
O=C(NC1CCCCC1)N1CCC(c2noc(-c3ccccc3)n2)C1 (stereo not drawn)	18µM*	?	?	i	.	.	.	Npr1 antag conf=27µM*;NPR2 antag=?;FLuc inh counter=0%;GloSensor ctrl=27µM*
Cn1ccnc1C(O)c1cc2n(n1)CCN(c1ncnc3nc[nH]c13)C2 (stereo not drawn)	0%	-5%	1%	i	13%	8%	2%
Cc1cnccc1CN(C)C(=O)c1cc(COc2ccc(-n3cncn3)cc2)on1	7.1µM*	?	?	i	.	.	.	Npr1 antag conf=5.4µM*;NPR2 antag=9.7µM*;FLuc inh counter=0%;GloSensor ctrl=5.4µM*
COc1ccc(C2Cn3cnc(C(=O)N4CCC(C(=O)Nc5ccc(C)c(C)c5)CC4)c3CO2)cc1 (stereo not drawn)	-24%	i	-1%	i	.	.	.
O=C(O)c1cccc(-c2ccc(OC(F)(F)F)cc2)c1	.	-1%[138 µM]	-24%[172 µM]	.	.	.	.
COc1ccc(NC(=O)Nc2ccc(C)n(CC(=O)NCC(C)C)c2=O)cc1	-15%	-17%	-29%	1.6µM*	7.9µM*	?	3.5µM*
COc1ccccc1-c1nc(-c2cccc(C(=O)O)c2)no1	.	.	.	.	8.8µM*	0.007µM*	0.0062µM*
COc1cccc2cc(C(=O)Nc3ccc(C)cc3)c(=O)oc12	.	.	.	.	28%	20%	?
O=C(NC1C[C@H]2CC[C@@H](C1)N2C(=O)NCCc1ccccc1)c1ccc(F)cc1 (stereo partly drawn)	.	-20%	?	.	.	.	.
COc1ccc(-c2ccc(C(=O)N3CCN(C(=O)c4ccccc4Cl)CC3)cc2)nn1	.	-25%	?	.	.	.	.
CC(C)Cn1c(=O)c(C(=O)N2CCN(C(=O)c3ccccc3Cl)CC2)nc2cccnc21	.	-29%	i	.	.	.	.
Cc1cncc(C(=O)N2CCOc3c(O)cc(-c4nc5ccccc5s4)cc3C2)c1	-6%	?	40µM*	?	12%	8%	-11%
O=C(COc1ccc(NC(=O)C2CC2)cn1)NCc1ccccc1	0%	-6%	-1%	i	.	.	.
Cc1nc(CN2CCOc3c(O)cc(-c4nc5ccccc5s4)cc3C2)no1	-1%	-23%	?	i	14%	7%	-11%
COCCNC(=O)CN1CN(c2ccccc2)C2(CCN(C(=O)C3CCCCC3)CC2)C1=O	1%	-24%	-4%	i	.	.	.
O=C(Nc1cc(F)ccc1Cl)c1cc2n(n1)CC(c1ccc3c(c1)OCO3)OC2 (stereo not drawn)	2%	-20%	?	?	.	.	.
CC(=O)c1cccc(Nc2nn(-c3ccc(OC(F)(F)F)cc3)nc2C(C)=O)c1	.	.	.	.	24%	14%	?
O=C(NCC(F)(F)F)C1CCCN1c1nc2ncccc2o1 (stereo not drawn)	-1%[70.6 µM]	i	i	i	11%[49.3 µM]	7%[49.3 µM]	6%[49.3 µM]
CCN1C(=O)Cc2ccccc2C1C(=O)NCc1ccccc1Br (stereo not drawn)	-23%	-6%	-19%	i	.	.	.	Npr1 antag conf=-29%;NPR2 antag=?;FLuc inh counter=-14%;GloSensor ctrl=-9%
N#C/C(=C\c1ccc(-c2cc(Cl)ccc2Cl)o1)C(=O)Nc1ccccc1C(=O)O	.	.	.	.	4%	4%	?
O=C(N[C@H]1CCN2C(=O)c3cc(-c4ccc(F)cc4F)ccc3NC(=O)[C@H]12)c1cccs1	-23%	?	?	i	.	.	.	Npr1 antag conf=?;NPR2 antag=?;FLuc inh counter=?;GloSensor ctrl=-23%
COc1ccc(NC(=O)N2CCc3c(C(=O)N(C)Cc4ccco4)cccc32)cc1	?	-27%	?	4µM*	?	2.5µM*	1.8µM*
Nc1nc2c([nH]c(=O)n2C2CC(O)C(CO)O2)c(=O)[nH]1 (stereo not drawn)	.	.	.	.	13%	11%	6%
Cc1ccc(-c2nc(CNC(=O)[C@@H]3CCC[C@H](N)C3)[nH]c2-c2ccccn2)cc1	-2%	-13%	?	i	.	.	.
SMILES	hNpr1 antagonist	3T3 cytotox	HEK293 tox	FLuc inh-1	FLuc SDR no ATP	FLuc SDR ATP	FLuc inh-2	others
O=C(Cc1c[nH]c2ncc(-c3ccccc3Oc3ccccc3)cc12)NCc1cccnc1	28µM*	?	?	i	.	.	.	Npr1 antag conf=22µM*;NPR2 antag=22µM*;FLuc inh counter=-10%[86.2 µM];GloSensor ctrl=20µM*
CCOc1ccccc1C(=O)Nc1cccc(-c2nc3ccccc3s2)c1	.	.	.	.	14%	11%	?
O=C(O)c1ccc(-c2noc(-c3ccc(C(F)(F)F)cc3)n2)cc1	.	.	.	.	?	0.44µM*	0.31µM*
Cc1cccc(CC(=O)N2CCC(Cc3nc(-c4ccccc4)no3)CC2)c1	-26%	?	?	i	.	.	.
COCCNC(=O)c1cc(-c2cccc(C(F)(F)F)c2)nc2c1cnn2C	.	-36%	-3%	.	.	.	.
CCCN1C(=O)c2ccc(-c3nc4ccccc4s3)cc2C1=O	.	.	.	.	?	18%	2µM*
COc1ccc(C(=O)NC2CCCN(c3cc(-c4ccc(Cl)cc4)[nH]n3)C2)cc1OC (stereo not drawn)	-19%	?	35µM*	4µM*	26%	14%	6.2µM*
